# Records with an inconclusive call do not appear. Active and inactive are the calls of the source. The call rests on the fitted dose curve; in most records, active means well fitted inhibition curve with a large enough effect; inconclusive means small, poorly fitted or top-dose-only effect; inactive means flat fitted curve, though single readings scatter.
# Test: Secondary Assay for lipid storage modulators: Cytotoxcity for probe SAR round 2
# From the text: NIH Molecular Libraries Probe Production Centers Network [MLPCN] NIH Chemical Genomics Center [NCGC] MLPCN Grant: 1 R03 MH085686-01 Assay Submitter (PI): Beller, Mathias; Max-Planck-Institut fur Biophysikalische Chemie, Germany. NCGC Assay Overview: Storing lipids as a reservoir for energy or the anabolism of elementary metabolites is a common feature of probably all cells and is conserved from bacteria to humans. The universal cellular lipid storage organelle is the so-called lipid storage droplet (LD). Although ubiquitous, LDs share a simple structure composed of a hydrophobic core that harbors the storage lipids, which is shielded by a droplet-specific phospholipid monolayer to which proteins are attached. The current model of LD biogenesis involves an incorporation of the lipid core into the membrane leaflets of the endoplasmic reticulum (ER) followed by a subsequent budding-like maturation of a LD, which ultimately pinches off. Once released, LD volume can increase by localized lipogenesis or fusion of existing droplet. Storage lipids are re-mobilized enzymatically by lipase activity. […]
# Assay Protocol Summary: Cytotoxcity assay was performed with embryonic Drosophila S3 cells (Bloomington Drosophila Genomics Resource Center [DGRC]). […] Luminescence was detected on the Perkin Elmer ViewLux.
smiles,measurement,value
CCC/C=C/C/C=C/C=C/C=N/NN=O,outcome,inactive

# Reference: PubChem BioAssay AID504433 (National Center for Advancing Translational Sciences (NCATS), 2011)
